Assay results as given in PubChem BioAssay AID1559 (National Center for Advancing Translational Sciences (NCATS), 2009).
Records with an inconclusive call do not appear. Activity calls are given as the source filed them. Calls follow the shape of the dose curve; as a rule, active = well fitted curve in the direction sought with a large enough effect; inconclusive = small, poorly fitted or top-dose-only effect, or another doubt; inactive = no such curve, though single readings can be large or run the other way.

biological target: Microtubule-associated protein tau (Homo sapiens) (UniProt P10636); test: Confirmation Concentration-Response Assay for Inhibitors of Tau Fibril Formation, Fluorescence Polarization; details: recombinant tau K18 P301L (four-repeat tau fragment) heparin fibrillization, Alexa594 FP; series mostly up to 57.1 µM
Text: NIH Molecular Libraries Probe Production Network [MLPCN] NIH Chemical Genomics Center [NCGC] MLPCN Grant: X01 MH083262-01 Assay Provider: Carlo Ballatore, University of Pennsylvania NCGC Assay Overview: The microtubule-associated protein tau is an abundant protein in the axons of neurons that stabilizes microtubules. With its ability to modulate microtubule dynamics, tau contributes directly or indirectly, to key structural and regulatory cellular functions. Particularly important is the influence tau exerts on axonal transport, which allows signaling molecules, trophic factors and other essential cellular constituents to travel along the axons. Under pathological conditions, tau becomes sequestered into insoluble aggregates called neurofibrillary tangles. This phenomenon is believed to have pathological consequences by promoting axonal transport deficits that ultimately lead to synaptic dysfunction and neuronal loss. To identify inhibitors of tau aggregation, a heparin-induced tau fibril formation assay was used that employed a recombinantly expressed fragment of tau, K18 (Q242-E372), bearing a P301L mutation (Gustke et al. 1994; Hong et al. 1998). […] Gustke, N., B. Trinczek, et al. (1994). "Domains of tau protein and interactions with microtubules." Biochemistry 33(32): 9511-22. Hong, M., V. Zhukareva, et al. (1998). "Mutation-specific functional impairments in distinct tau isoforms of hereditary FTDP-17." Science 282(5395): 1914-7. Li, W. and V. M. Lee (2006). "Characterization of two VQIXXK motifs for tau fibrillization in vitro." Biochemistry 45(51): 15692-701. von Bergen, M., S. Barghorn, et al. (2001). "Mutations of tau protein in frontotemporal dementia promote aggregation of paired helical filaments by enhancing local beta-structure." J Biol Chem 276(51): 48165-74.
For screening, 2 uL/well human K18 P301L (15 uM unlabeled and 0.24 uM Alexa 594-labeled tau final concentrations) in reagent buffer (100 mM sodium acetate pH 7) was dispensed into black solid 1536-well plates (Grenier) using a solenoid-based dispenser. Following transfer of 23 nL compound or DMSO vehicle by a pin tool, 2 uL/well heparin (20 uM final concentration) in reagent buffer was added and the plate centrifuged 15 s at 1000 RPM. Plates were incubated 6 hr at 37 C and then 1 uL/well ThT (30 uM final concentration) was added. After a 1 hr ambient incubation, the plates were read by an Envision (Perkin Elmer) to monitor Alexa 594 FP (555 nm excitation and 632 nm emission). Keywords: NIH Roadmap, MLPCN, MLI, MLSMR, NCGC, qHTS, tau, tauopathies, Alzheimer's disease, fibril, neurodegeneration, aggregation

Chain of Microtubule-associated protein tau (Homo sapiens) (P10636 561-689 P618L limits assumed): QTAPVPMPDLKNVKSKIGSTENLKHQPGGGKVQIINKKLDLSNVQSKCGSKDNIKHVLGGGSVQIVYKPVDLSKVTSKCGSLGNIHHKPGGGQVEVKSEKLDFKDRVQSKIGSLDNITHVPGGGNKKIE

Potency, active:
O=C(NCCCO)Nc1ccc2nc(-c3ccco3)c(-c3ccco3)nc2c1 7.94 µM, CCN(CC)S(=O)(=O)c1cccc(NC(=O)Nc2cccc(C(F)(F)F)c2)c1 2.82 µM, Nc1scc2c(C(=O)O)nn(-c3ccccc3)c(=O)c12 7.08 µM, O=S(=O)(c1ccc2nc(-c3ccco3)c(-c3ccco3)nc2c1)N1CCOCC1 7.94 µM

Potency, inactive:
COC(=O)C1CCc2sc(N)c(C(=O)OCc3ccccc3)c21 (stereo not given), CCOC(=O)c1nn(-c2ccccc2)c(=O)c2c(N)sc(C)c12, CC(=O)Nc1sc(C)c2cnn(-c3ccccc3)c(=O)c12, O=C(Cc1ccccc1)Nc1sc2c(c1C(=O)Nc1ccc(Cl)cc1)CCOC2, NCCc1ccc(O)c(O)c1, Cc1[nH]c(=O)c(C#N)cc1-c1ccncc1, CC1CCc2c(sc(NC(=O)Cc3ccccc3)c2C(=O)Nc2ccc(Cl)cc2)C1 (stereo not given), Cc1ccc(NC(=O)N2CCN(c3ccccn3)CC2)cc1, CCOC(=O)c1c(N)sc2c1CN(C)CC2, CCOC(=O)c1nn(-c2ccccc2)c(=O)c(C#N)c1C, COc1ncc(-c2ccccc2)cc1N, N#Cc1cccc(NC(=O)c2ccc3c(c2)N(Cc2cccc(Cl)c2)C(=O)c2ccccc2S3(=O)=O)c1, Cc1ccc(SCc2cc(=O)n(C)[nH]2)cc1, COC(=O)CSc1nc2ccc(NC(=O)CSc3nnnn3Cc3ccccc3)cc2s1, COc1ccc(CNC(=O)Cn2nc(C)n3cccc3c2=O)cc1, O=C(Nc1cccc(-c2nc3ccccc3o2)c1)c1cc([N+](=O)[O-])ccc1N1CCOCC1, COc1ccc2oc(-c3ccc(NC(=O)c4ccc(N5CCOCC5)c([N+](=O)[O-])c4)cc3)nc2c1, Cc1ccc(NCc2cc3cc4c(cc3n(CC(=O)Nc3ccc(C)cc3)c2=O)OCCO4)cc1, COc1ccc2c(c1)c(CC(=O)Nc1ccc(C(C)=O)cc1)c(C)n2C(=O)c1ccc(Cl)cc1, NC[C@@H](O)c1ccc(O)c(O)c1, Nc1ccc(-c2ccc3ccccc3n2)cc1, CCOC(=O)c1ccc(-n2nc(C(=O)OCC)c3csc(N)c3c2=O)cc1, CCOC(=O)c1nn(-c2ccc(OC)cc2)c(=O)c2c(NC(=O)Cc3ccccc3)scc12, COc1cc(/C=N/N=C2/NC(=O)C(CC(=O)O)S2)ccc1OCc1ccc(Cl)cc1 (stereo not given), COC(=O)c1c(N)sc2c1C(C(=O)OC)CC2 (stereo not given), CCOC(=O)c1nn(-c2ccccc2F)c(=O)c2c(N)scc12, Cc1nc2ccccc2oc1=O, Cc1sc(N)c2c(=O)n(-c3ccccc3)ncc12, CCOC(=O)c1nn(-c2cccc(C(F)(F)F)c2)c(=O)c2c(N)scc12, S=C1Cc2ccccc2N1, O=C(Cc1ccccc1)Nc1sc2c(c1C(=O)Nc1cccc(Cl)c1)CCCC2, CN(c1ccccc1)S(=O)(=O)c1nnc(NC(=O)COc2ccccc2)s1, COc1ccc(NC(=O)C2CCN(S(=O)(=O)c3c(C)noc3/C=C/c3cccs3)CC2)cc1Cl, Cn1cc(Cl)c(C(=O)Nc2cccc(Cl)c2Cl)n1, CCN(c1ccccc1)S(=O)(=O)c1nnc(NC(=O)C(C)(C)C)s1, O=C(Nc1nc2ccc(S(=O)(=O)N3CCCC3)cc2s1)c1ccc(F)cc1
